# According to article PMC7862700, “An all-to-all approach to the identification of sequence-specific readers for epigenetic DNA modifications on cytosine”:
# What was measured:
# Assay in all cases: DAPPL (digital affinity profiling via proximity ligation, sequencing); 10 mM Tris-HCl pH 7.5, 50 mM NaCl, 1 mM DTT, 4% glycerol, room temperature, 30 min; GST-TFs on glutathione beads, 16-mer random dsDNA library, 0.1% formaldehyde crosslink after washing; high values mean tight binding
# [1] = target: T1, FLI1 (Homo sapiens, UniProt Q01543 1-452); conditions: protein: recombinant; tags: N-terminal GST; dsDNA, one strand shown
# T1 sequence: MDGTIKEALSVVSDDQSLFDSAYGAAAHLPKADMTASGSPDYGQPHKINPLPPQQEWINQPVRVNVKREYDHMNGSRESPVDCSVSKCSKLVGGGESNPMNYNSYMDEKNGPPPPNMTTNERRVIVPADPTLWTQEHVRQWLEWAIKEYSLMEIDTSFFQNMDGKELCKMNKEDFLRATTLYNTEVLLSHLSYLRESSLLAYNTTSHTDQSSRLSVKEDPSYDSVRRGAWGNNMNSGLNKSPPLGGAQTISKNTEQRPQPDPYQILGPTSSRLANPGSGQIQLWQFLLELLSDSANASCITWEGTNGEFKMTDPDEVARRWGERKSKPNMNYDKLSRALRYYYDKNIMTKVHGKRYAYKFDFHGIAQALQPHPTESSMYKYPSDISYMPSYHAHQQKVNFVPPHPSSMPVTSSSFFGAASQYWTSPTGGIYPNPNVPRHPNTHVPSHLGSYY
# How it was run: (§1)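 Pools were built from human transcription factors expressed in yeast as GST fusions, captured on glutathione beads and DNA-barcoded, along with a tag-only sample. Incubation with 200 nmole of a 16-mer random double-stranded DNA library lasted 30 min at room temperature in Tris/NaCl/DTT/glycerol buffer, and was followed by washing, 0.1% formaldehyde crosslinking, proximity ligation, PCR amplification and Illumina NextSeq500 sequencing. Binding signal is the quotient of each hexamer's read frequency for a factor and its frequency for the tag-only sample.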
# [2] = target: T2, ELK1 (Homo sapiens, UniProt P19419 1-428); conditions: protein: recombinant; tags: N-terminal GST; dsDNA, one strand shown
# T2 sequence: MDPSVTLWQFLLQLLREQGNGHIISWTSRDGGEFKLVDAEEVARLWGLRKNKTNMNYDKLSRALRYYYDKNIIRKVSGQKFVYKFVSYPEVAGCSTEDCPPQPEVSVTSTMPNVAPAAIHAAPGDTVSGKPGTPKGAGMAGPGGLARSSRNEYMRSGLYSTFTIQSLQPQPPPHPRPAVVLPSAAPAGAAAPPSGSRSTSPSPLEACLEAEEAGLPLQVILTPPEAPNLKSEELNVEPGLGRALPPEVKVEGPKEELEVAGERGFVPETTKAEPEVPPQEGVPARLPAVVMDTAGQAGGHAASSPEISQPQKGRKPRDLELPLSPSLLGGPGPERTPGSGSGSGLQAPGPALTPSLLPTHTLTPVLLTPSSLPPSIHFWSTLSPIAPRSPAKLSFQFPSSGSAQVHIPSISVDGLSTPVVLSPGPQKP
# How it was run: as §1
# [3] = target: T3, GABPA (Homo sapiens, UniProt Q06546 1-454); conditions: protein: recombinant; tags: N-terminal GST; dsDNA, one strand shown
# T3 sequence: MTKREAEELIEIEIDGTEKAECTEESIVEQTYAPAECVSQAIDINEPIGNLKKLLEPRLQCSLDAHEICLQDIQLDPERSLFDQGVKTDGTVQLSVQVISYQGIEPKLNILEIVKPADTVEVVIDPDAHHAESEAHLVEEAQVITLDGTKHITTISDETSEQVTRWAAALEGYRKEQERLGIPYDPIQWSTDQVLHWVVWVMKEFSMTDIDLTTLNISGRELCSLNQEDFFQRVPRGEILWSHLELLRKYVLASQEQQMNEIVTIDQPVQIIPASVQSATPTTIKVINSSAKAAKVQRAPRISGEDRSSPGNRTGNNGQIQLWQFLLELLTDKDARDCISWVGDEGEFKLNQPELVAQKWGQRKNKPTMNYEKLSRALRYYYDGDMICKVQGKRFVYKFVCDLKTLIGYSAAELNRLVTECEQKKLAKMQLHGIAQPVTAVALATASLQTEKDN
# How it was run: as §1
# [4] = target: T4, ERG (Homo sapiens, UniProt P11308 1-479); conditions: protein: recombinant; tags: N-terminal GST; dsDNA, one strand shown
# T4 sequence: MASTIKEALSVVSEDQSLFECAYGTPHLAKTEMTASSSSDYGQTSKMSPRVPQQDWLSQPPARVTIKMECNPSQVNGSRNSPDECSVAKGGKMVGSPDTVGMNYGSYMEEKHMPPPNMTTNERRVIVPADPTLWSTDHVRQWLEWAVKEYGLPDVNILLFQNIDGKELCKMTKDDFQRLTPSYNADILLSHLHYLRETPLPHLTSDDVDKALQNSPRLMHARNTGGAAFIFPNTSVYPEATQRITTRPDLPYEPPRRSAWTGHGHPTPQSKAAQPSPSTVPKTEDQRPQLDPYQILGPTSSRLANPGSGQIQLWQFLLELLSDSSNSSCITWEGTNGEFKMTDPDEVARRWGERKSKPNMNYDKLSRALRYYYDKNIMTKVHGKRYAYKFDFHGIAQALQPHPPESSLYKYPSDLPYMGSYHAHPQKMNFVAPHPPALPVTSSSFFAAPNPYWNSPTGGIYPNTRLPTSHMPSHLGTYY
# How it was run: as §1
# [5] = target: ELF1 (Homo sapiens, UniProt P32519 1-619); conditions: protein: recombinant; tags: N-terminal GST; dsDNA, one strand shown
# How it was run: as §1
# [6] = target: T5, EHF (Homo sapiens, UniProt Q9NZC4 1-300); conditions: protein: recombinant; tags: N-terminal GST; dsDNA, one strand shown
# T5 sequence: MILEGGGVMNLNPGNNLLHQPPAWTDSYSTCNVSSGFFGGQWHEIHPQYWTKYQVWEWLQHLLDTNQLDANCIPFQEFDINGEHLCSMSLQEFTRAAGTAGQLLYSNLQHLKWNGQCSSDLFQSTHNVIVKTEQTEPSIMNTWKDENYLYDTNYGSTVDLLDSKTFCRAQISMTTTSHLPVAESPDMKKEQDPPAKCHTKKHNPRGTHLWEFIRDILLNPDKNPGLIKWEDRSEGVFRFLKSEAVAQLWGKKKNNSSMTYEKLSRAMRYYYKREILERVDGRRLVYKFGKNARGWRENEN
# How it was run: as §1
# [7] = target: SPI1 (Homo sapiens, UniProt P17947 1-270); conditions: protein: recombinant; tags: N-terminal GST; dsDNA, one strand shown
# How it was run: as §1
# [8] = target: SPIB (Homo sapiens, UniProt Q01892 1-262); conditions: protein: recombinant; tags: N-terminal GST; dsDNA, one strand shown
# How it was run: as §1
# [9] = target: T6, ELK3 (Homo sapiens, UniProt P41970 1-407); conditions: protein: recombinant; tags: N-terminal GST; dsDNA, one strand shown
# T6 sequence: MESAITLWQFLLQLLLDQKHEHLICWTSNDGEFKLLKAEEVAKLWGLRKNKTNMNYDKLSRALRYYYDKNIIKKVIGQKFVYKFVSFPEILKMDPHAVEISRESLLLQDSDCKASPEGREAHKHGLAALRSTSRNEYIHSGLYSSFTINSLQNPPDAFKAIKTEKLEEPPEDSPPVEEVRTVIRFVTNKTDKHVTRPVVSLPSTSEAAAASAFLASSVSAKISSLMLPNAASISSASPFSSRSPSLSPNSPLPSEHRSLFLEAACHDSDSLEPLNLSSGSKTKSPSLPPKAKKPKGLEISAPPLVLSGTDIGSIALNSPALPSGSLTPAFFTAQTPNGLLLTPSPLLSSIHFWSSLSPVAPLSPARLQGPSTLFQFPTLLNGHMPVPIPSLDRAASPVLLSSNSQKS
# How it was run: as §1
# [10] = target: T7, FEV (Homo sapiens, UniProt Q99581 1-238); conditions: protein: recombinant; tags: N-terminal GST; dsDNA, one strand shown
# T7 sequence: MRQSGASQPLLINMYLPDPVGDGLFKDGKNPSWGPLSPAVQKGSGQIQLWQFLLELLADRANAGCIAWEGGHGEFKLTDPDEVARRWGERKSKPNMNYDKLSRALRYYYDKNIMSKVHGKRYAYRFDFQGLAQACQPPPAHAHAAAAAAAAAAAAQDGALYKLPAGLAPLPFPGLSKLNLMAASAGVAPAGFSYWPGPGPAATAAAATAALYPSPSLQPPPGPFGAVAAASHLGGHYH
# How it was run: as §1
# [11] = target: ETV5 (Homo sapiens, UniProt P41161 1-510); conditions: protein: recombinant; tags: N-terminal GST; dsDNA, one strand shown
# How it was run: as §1
# [12] = target: HSF1 (Homo sapiens, UniProt Q00613 1-529); conditions: protein: recombinant; tags: N-terminal GST; chain copies: 3; dsDNA, one strand shown
# How it was run: as §1
# [13] = target: T8, SPIC (Homo sapiens, UniProt Q8N5J4 1-248); conditions: protein: recombinant; tags: N-terminal GST; dsDNA, one strand shown
# T8 sequence: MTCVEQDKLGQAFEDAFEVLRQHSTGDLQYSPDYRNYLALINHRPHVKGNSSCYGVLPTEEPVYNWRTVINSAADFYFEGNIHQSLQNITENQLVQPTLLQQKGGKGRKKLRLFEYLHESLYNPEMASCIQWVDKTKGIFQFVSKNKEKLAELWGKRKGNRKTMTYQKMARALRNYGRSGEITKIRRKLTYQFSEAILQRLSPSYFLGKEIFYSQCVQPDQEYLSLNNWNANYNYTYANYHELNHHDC
# How it was run: as §1
# [14] = target: ELF4 (Homo sapiens, UniProt Q99607 1-663); conditions: protein: recombinant; tags: N-terminal GST; dsDNA, one strand shown
# How it was run: as §1
# [15] = target: T9, ELK4 (Homo sapiens, UniProt P28324-2 1-405); conditions: protein: recombinant; tags: N-terminal GST; dsDNA, one strand shown
# T9 sequence: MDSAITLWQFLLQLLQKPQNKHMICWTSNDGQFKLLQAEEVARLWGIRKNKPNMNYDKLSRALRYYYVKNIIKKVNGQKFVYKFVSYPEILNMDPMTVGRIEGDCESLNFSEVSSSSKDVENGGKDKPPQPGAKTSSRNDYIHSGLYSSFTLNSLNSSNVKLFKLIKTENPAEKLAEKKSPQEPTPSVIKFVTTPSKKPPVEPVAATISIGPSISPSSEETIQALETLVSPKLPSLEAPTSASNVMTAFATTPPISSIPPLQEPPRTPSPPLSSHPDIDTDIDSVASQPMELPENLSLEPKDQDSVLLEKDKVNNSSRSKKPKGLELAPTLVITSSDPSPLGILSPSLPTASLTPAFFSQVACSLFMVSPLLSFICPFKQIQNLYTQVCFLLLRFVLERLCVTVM
# How it was run: as §1
# [16] = target: T10, ETV2 (Homo sapiens, UniProt O00321 1-342); conditions: protein: recombinant; tags: N-terminal GST; dsDNA, one strand shown
# T10 sequence: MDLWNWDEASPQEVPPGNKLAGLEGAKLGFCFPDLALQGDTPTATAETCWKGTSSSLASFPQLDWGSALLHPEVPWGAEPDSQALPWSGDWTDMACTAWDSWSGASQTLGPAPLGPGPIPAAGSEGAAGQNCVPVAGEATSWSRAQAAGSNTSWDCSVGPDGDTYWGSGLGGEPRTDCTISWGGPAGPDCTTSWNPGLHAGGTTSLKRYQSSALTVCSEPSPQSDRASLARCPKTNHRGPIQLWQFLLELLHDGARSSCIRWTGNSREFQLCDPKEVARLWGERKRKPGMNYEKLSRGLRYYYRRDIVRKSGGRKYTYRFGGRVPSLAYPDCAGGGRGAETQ
# How it was run: as §1
# [17] = target: T11, ELF3 (Homo sapiens, UniProt P78545 1-371); conditions: protein: recombinant; tags: N-terminal GST; dsDNA, one strand shown
# T11 sequence: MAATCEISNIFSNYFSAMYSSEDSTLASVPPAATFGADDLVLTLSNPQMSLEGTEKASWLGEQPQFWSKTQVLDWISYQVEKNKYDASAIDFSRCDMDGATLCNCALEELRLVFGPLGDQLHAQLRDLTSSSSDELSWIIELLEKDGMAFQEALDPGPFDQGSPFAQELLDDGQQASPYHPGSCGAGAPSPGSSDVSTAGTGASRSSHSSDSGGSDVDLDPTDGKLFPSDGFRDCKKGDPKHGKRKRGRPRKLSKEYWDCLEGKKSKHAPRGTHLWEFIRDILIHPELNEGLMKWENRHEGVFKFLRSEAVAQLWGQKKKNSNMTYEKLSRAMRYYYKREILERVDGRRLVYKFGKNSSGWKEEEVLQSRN
# How it was run: as §1
# [18] = target: CRX (Homo sapiens, UniProt O43186 1-299); conditions: protein: recombinant; tags: N-terminal GST; dsDNA, one strand shown
# How it was run: as §1
# [19] = target: ETV1 (Homo sapiens, UniProt P50549 1-477); conditions: protein: recombinant; tags: N-terminal GST; dsDNA, one strand shown
# How it was run: as §1
# ETV5, sequence (P41161 whole entry): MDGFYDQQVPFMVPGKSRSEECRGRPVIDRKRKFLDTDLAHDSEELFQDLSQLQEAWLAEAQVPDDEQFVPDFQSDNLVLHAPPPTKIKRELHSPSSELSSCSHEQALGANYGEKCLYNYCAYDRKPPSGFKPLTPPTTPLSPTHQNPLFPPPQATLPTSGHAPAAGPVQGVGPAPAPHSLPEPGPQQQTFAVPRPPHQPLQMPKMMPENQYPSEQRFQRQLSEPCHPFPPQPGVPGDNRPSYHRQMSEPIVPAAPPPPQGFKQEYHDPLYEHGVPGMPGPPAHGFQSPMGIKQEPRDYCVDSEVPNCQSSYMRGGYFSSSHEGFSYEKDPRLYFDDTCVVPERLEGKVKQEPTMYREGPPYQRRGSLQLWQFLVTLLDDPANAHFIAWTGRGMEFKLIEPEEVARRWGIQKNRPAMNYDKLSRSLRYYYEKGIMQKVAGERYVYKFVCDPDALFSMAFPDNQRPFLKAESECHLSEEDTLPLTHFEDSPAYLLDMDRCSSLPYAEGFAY
# HSF1, sequence (Q00613 whole entry): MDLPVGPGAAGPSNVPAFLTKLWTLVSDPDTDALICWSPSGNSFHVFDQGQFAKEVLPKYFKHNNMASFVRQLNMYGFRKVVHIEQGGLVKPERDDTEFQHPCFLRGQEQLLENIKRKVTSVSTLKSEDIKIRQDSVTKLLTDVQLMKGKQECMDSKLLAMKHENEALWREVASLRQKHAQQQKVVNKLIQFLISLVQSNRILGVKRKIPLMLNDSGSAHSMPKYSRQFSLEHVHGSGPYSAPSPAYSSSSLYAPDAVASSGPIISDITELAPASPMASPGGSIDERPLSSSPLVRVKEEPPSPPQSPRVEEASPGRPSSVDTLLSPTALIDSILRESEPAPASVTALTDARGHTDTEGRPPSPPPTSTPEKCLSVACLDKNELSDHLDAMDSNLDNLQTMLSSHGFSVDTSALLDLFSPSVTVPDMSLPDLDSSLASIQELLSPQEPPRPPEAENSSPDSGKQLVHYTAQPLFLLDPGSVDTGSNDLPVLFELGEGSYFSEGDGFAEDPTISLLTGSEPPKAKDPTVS
# CRX, sequence (O43186 whole entry): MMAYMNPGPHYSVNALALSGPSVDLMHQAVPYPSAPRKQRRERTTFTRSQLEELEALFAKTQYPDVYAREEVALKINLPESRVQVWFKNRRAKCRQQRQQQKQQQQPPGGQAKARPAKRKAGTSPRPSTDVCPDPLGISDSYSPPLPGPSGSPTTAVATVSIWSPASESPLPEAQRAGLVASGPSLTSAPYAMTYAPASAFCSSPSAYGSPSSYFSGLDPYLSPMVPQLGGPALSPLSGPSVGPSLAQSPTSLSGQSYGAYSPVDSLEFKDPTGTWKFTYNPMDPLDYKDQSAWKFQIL
# ETV1, sequence (P50549 whole entry): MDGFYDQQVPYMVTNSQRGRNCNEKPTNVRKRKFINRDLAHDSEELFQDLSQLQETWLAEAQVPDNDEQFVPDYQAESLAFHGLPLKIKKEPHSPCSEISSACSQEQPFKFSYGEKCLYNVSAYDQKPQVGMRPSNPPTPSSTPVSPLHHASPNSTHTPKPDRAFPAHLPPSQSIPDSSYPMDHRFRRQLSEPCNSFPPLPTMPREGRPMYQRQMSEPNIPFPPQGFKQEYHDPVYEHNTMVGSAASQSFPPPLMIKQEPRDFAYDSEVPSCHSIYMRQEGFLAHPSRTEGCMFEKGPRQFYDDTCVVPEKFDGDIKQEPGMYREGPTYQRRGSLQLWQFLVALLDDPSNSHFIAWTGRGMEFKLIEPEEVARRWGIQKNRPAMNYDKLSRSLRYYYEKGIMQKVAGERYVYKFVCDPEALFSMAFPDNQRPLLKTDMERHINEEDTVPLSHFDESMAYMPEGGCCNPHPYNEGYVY
# ELF1, sequence (P32519 whole entry): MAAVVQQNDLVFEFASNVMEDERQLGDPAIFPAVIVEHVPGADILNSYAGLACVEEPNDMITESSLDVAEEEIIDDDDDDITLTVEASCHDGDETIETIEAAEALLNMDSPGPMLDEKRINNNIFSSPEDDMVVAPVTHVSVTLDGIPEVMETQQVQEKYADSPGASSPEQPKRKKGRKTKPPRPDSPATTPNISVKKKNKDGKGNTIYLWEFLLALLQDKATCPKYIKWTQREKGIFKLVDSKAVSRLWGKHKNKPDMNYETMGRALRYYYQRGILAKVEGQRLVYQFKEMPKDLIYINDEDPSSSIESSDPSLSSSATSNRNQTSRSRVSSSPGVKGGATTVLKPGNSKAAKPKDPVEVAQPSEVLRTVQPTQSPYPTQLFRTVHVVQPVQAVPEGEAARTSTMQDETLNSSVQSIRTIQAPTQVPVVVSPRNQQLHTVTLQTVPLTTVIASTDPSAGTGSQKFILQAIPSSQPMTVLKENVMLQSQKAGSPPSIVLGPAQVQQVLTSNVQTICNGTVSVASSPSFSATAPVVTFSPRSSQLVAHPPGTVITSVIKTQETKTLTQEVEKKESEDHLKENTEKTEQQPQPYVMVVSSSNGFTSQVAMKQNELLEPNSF
# SPIB, sequence (Q01892 whole entry): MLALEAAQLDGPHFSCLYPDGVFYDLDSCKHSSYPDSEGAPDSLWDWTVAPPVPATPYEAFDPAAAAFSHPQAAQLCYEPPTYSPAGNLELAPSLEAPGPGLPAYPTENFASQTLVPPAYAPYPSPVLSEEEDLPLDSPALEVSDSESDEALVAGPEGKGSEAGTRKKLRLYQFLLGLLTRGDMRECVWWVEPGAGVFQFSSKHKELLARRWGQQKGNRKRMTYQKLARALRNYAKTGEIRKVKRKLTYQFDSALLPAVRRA
# ELF4, sequence (Q99607 whole entry): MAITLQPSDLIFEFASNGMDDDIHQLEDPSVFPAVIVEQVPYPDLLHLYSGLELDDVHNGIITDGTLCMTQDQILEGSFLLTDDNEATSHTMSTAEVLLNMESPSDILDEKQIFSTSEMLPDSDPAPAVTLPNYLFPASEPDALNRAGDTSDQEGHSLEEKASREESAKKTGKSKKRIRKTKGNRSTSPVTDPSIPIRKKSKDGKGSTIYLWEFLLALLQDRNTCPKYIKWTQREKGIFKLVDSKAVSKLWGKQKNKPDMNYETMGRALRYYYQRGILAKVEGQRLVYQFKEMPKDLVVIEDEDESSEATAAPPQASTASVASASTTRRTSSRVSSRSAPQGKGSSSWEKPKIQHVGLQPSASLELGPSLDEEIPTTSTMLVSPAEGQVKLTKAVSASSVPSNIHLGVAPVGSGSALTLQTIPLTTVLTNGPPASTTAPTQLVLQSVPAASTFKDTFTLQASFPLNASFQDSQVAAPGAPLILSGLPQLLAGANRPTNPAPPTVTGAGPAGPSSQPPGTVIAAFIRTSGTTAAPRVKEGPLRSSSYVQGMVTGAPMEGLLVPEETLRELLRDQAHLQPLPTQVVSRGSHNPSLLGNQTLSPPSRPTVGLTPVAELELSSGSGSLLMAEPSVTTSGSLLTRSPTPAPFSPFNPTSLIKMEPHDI
sequence,measurement,setting,value
GCTCGA,binding signal,[1],"1.22 fold enrichment (6-mer frequency, TF over GST control)"
same,binding signal,[2],"1.12 fold enrichment (6-mer frequency, TF over GST control)"
same,binding signal,[3],"1.15 fold enrichment (6-mer frequency, TF over GST control)"
same,binding signal,[4],"1.2 fold enrichment (6-mer frequency, TF over GST control)"
same,binding signal,[5],"1.21 fold enrichment (6-mer frequency, TF over GST control)"
same,binding signal,[6],"1.19 fold enrichment (6-mer frequency, TF over GST control)"
same,binding signal,[7],"1.22 fold enrichment (6-mer frequency, TF over GST control)"
same,binding signal,[8],"1.24 fold enrichment (6-mer frequency, TF over GST control)"
same,binding signal,[9],"1.13 fold enrichment (6-mer frequency, TF over GST control)"
same,binding signal,[10],"1.25 fold enrichment (6-mer frequency, TF over GST control)"
same,binding signal,[11],"1.22 fold enrichment (6-mer frequency, TF over GST control)"
same,binding signal,[12],"1.74 fold enrichment (6-mer frequency, TF over GST control)"
same,binding signal,[13],"1.31 fold enrichment (6-mer frequency, TF over GST control)"
same,binding signal,[14],"1.25 fold enrichment (6-mer frequency, TF over GST control)"
same,binding signal,[15],"1.29 fold enrichment (6-mer frequency, TF over GST control)"
same,binding signal,[16],"1.07 fold enrichment (6-mer frequency, TF over GST control)"
same,binding signal,[17],"1.24 fold enrichment (6-mer frequency, TF over GST control)"
same,binding signal,[18],"1.17 fold enrichment (6-mer frequency, TF over GST control)"
same,binding signal,[19],"1.07 fold enrichment (6-mer frequency, TF over GST control)"
